# Where “and” joins values, the source holds several entries; their conditions need not be identical. Equal entries are not always repeated.
# Experiments:
# Assay type in all cases: functional
# [1] = molecular target: Solute carrier family 2, facilitated glucose transporter member 1 (Homo sapiens) (UniProt P11166); test: ST_JUDE_LEISH: Cytotoxicity at 2uM final concentration against transgenic Leishmania Mexicana promastigotes LmGLUT1 that are glucose transport deficient and complemented with the human glucose transporter GLUT1. Activity is measured by DNA content using SYBR green in vitro
# [2] = molecular target: Hexose transporter 1 (Plasmodium falciparum) (UniProt O97467); test: ST_JUDE_LEISH: Cytotoxicity at 2uM final concentration against transgenic Leishmania Mexicana promastigotes LmPfHT that are glucose transport deficient and complemented with the Plasmodium falciparum hexose transporter. Activity is measured by DNA content using SYBR green in vitro
# [3] = molecular target: Glucose transporter (Leishmania mexicana) (UniProt O61059); test: ST_JUDE_LEISH: Cytotoxicity at 2uM final concentration against transgenic Leishmania Mexicana promastigotes LmGT2 that are glucose transport deficient and complemented with the L. Mexicana glucose transporter 2. Activity is measured by DNA content using SYBR green in vitro
# Sequence of Solute carrier family 2, facilitated glucose transporter member 1 (Homo sapiens) (P11166 whole entry): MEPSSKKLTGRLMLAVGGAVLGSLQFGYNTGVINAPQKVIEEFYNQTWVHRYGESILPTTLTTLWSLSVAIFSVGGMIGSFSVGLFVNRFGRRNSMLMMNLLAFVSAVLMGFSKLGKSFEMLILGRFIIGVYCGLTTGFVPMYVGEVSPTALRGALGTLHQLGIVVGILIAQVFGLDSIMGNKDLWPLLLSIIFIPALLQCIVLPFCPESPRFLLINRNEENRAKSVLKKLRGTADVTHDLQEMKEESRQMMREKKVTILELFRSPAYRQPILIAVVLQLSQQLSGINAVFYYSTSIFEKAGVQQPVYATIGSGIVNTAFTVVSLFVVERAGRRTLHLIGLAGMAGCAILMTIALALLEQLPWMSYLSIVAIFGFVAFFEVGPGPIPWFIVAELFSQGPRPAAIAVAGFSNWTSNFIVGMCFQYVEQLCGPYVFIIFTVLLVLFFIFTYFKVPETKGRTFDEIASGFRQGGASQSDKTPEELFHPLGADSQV
smiles,measurement,setting,value
O=[N+]([O-])c1cccc(CNCC2CCN(Cc3ccc(C(F)(F)F)cc3)CC2)c1,inhibition,[1],0.44%
same,inhibition,[2],5.74%
same,inhibition,[3],6.41%
Cc1ccccc1C1CCN(C2CCC(NC(=O)c3cc(-c4ccccc4)oc3C)CC2)CC1 (stereo not drawn),inhibition,[1],-1.06%
same,inhibition,[2],0.71%
same,inhibition,[3],-1.44%
Cc1cccc2nc(-c3ccc(-c4ccc(NC(=O)Nc5ccsc5)cc4)s3)[nH]c12,inhibition,[1],5.12%
same,inhibition,[2],5.23%
same,inhibition,[3],4.39%
NC1=NC2(CCCCC2)N(Cc2ccc(Cl)c(Cl)c2)C(N)=N1,inhibition,[1],-1.03%
same,inhibition,[2],-0.28%
same,inhibition,[3],-0.42%
CN1CCN(c2ccnc3ccc(NC(=O)c4ccc(Cl)c(Cl)c4)cc23)CC1,inhibition,[1],-1.88%
same,inhibition,[2],0.68%
same,inhibition,[3],0.97%
Cc1cc(N/N=C/c2cccc([N+](=O)[O-])c2)c2ccc(F)cc2n1,inhibition,[1],3.46%
same,inhibition,[2],2.8%
same,inhibition,[3],0.94%
N#Cc1ccc2c(c1)CN(CC[C@H]1CC[C@H](NC(=O)/C=C/c3c[nH]c4ccccc34)CC1)CC2,inhibition,[1],7.48% and 1.99%
same,inhibition,[2],6.9% and 1.06%
same,inhibition,[3],5.69% and -2.35%
CC1(C)C(=O)Nc2ccc3c(c21)CC1SC(=O)NN=C31 (stereo not drawn),inhibition,[1],-0.91%
same,inhibition,[2],0.11%
same,inhibition,[3],0.01%
O=C(Nc1cccc(CN2CCCN(Cc3ccc(O)cc3)CC2)c1)c1cccc(C(F)(F)F)c1,inhibition,[1],10.5%
same,inhibition,[2],9.62%
same,inhibition,[3],11.3%
COc1ccc(NC(=O)/C=C/c2ccc(Cl)c(Cl)c2)cc1N1CCN(C)CC1,inhibition,[1],9.73%
same,inhibition,[2],4.85%
same,inhibition,[3],6.48%
O=C(CCc1cccc(O)c1)NCC(NCCCNc1cc(=O)c2ccccc2[nH]1)c1cc(Br)cc(Br)c1 (stereo not drawn),inhibition,[1],8.91%
same,inhibition,[2],5.63%
same,inhibition,[3],6.84%
CCCCNc1cc(C)nc(NCc2ccccc2)n1,inhibition,[1],22.1%
same,inhibition,[2],16.4%
same,inhibition,[3],5.11%
CCCCNC(=O)C(C)NC(=O)c1ccc(O)c(-c2ccc(Cl)c(Cl)c2)c1 (stereo not drawn),inhibition,[1],-0.19%
same,inhibition,[2],-0.53%
same,inhibition,[3],0.05%
c1cc(CNCCN2CCNCC2)cc(-c2cccc(-c3nc4ccccc4[nH]3)c2)c1,inhibition,[1],1.08%
same,inhibition,[2],1.4%
same,inhibition,[3],0.14%
CCN(CC)CCCC(C)Nc1c(-c2ccc(Br)cc2)cnc2ccccc12 (stereo not drawn),inhibition,[1],57.5%
same,inhibition,[2],14.4%
same,inhibition,[3],3.73%
CCOc1cc(C(=O)Nc2ccc3nc(N4CCN(C)CC4)cc(C)c3c2)cc(OCC)c1OCC,inhibition,[1],3.11%
same,inhibition,[2],3.76%
same,inhibition,[3],1.63%
Cn1cnc(CCNC(=O)c2ccc(-c3cccc(-c4nc5cc(C(F)(F)F)ccc5[nH]4)c3)cc2)c1,inhibition,[1],4.83%
same,inhibition,[2],4.43%
same,inhibition,[3],5.89%
O=c1cc(NC[C@H]2CCC[C@@H]2NC2CCCc3c2[nH]c2ccccc32)[nH]c2ccccc12 (stereo partly drawn),inhibition,[1],0.74%
same,inhibition,[2],-1.31%
same,inhibition,[3],5.67%
Oc1ccc(CN2Cc3ccccc3OC3(CCN(Cc4c[nH]c5cnccc45)CC3)C2)cc1,inhibition,[1],-0.29%
same,inhibition,[2],-0.21%
same,inhibition,[3],-3.09%
CN(CCN)Cc1ccc(-c2ccc(-c3nc4cc(F)ccc4[nH]3)s2)cc1,inhibition,[1],-0.54%
same,inhibition,[2],0.42%
same,inhibition,[3],-1.71%
Oc1ccccc1CCNC1CCc2ccccc2C1 (stereo not drawn),inhibition,[1],4.4%
same,inhibition,[2],5.27%
same,inhibition,[3],6.05%
N#CCCN1CCN(Cc2ccc(-c3ccc(-c4nc5cc(F)ccc5[nH]4)s3)cc2)CC1,inhibition,[1],5.49%
same,inhibition,[2],0.84%
same,inhibition,[3],4.14%
CC(C)(C)c1ccc(CN2CCC(CNC(=O)c3cc(-c4ccccc4C(F)(F)F)cs3)C2)cc1 (stereo not drawn),inhibition,[1],1.63%
same,inhibition,[2],3.76%
same,inhibition,[3],1.21%
Cc1cc2c(cc1Cl)N(C(=O)Nc1cc(F)cc(-c3cncnc3)c1)CC2,inhibition,[1],9.04%
same,inhibition,[2],5%
same,inhibition,[3],2.7%
COc1cc(OC)c2c(c1Cl)O[C@]1(C2=O)C(=O)C(Cc2ccccc2)(Cc2ccccc2)C(=O)C[C@H]1C,inhibition,[1],2.41%
same,inhibition,[2],3.13%
same,inhibition,[3],2.6%
Cc1nnsc1C(=O)Nc1ccc(-c2cccc(-c3nc4cc(C(F)(F)F)ccc4[nH]3)c2)cc1,inhibition,[1],0.51%
same,inhibition,[2],0.86%
same,inhibition,[3],4.55%
COc1ccc(-n2cc(CNCCCn3ccnc3)c(-c3cccc(F)c3)n2)cc1,inhibition,[1],1.74%
same,inhibition,[2],2.48%
same,inhibition,[3],-5.03%
CCc1ccc(NC(=O)c2ccc(CN3CCCN(CCC(C)C)CC3)cc2)cc1,inhibition,[1],7.61%
same,inhibition,[2],4.69%
same,inhibition,[3],5.85%
Cc1cccc(-c2ccc3c(c2)CC(NCc2cccc(-n4ccnc4)c2)C3)c1 (stereo not drawn),inhibition,[1],31.8%
same,inhibition,[2],41.4%
same,inhibition,[3],26.6%
COc1ccc(Cn2ncc3c4c(N)nc(N)nc4ccc32)cc1OC,inhibition,[1],86.6%
same,inhibition,[2],82.8%
same,inhibition,[3],73%
C[C@H](Cc1ccc(OCCNC[C@H](O)c2cccc(Cl)c2)cc1)NC[C@H](O)c1ccc(Cl)c(Cl)c1,inhibition,[1],2.67%
same,inhibition,[2],1.89%
same,inhibition,[3],3.19%
NCc1cccc(-c2ccccc2CNC2CCN(Cc3ccccc3)CC2)c1,inhibition,[1],6%
same,inhibition,[2],5.52%
same,inhibition,[3],6.92%
NC12CC3CC(CC(C3)C1)C2,inhibition,[1],5.47%
same,inhibition,[2],5.42%
same,inhibition,[3],4.45%
CCCC(C)N(Cc1ccc(C(C)(C)C)cc1)C(=O)c1ccc(OC)cc1 (stereo not drawn),inhibition,[1],9.4%
same,inhibition,[2],10.6%
same,inhibition,[3],7.03%
FC(F)(F)COc1ccc2ccccc2c1CNCCCCCCNCc1c(OCC(F)(F)F)ccc2ccccc12,inhibition,[1],1.61%
same,inhibition,[2],0.57%
same,inhibition,[3],-1.38%
COCCNCc1ncsc1-c1ccc2c(Nc3cc(O)ccc3C)ccnc2c1,inhibition,[1],1.05%
same,inhibition,[2],0.61%
same,inhibition,[3],1%
OCCN1CCN(c2nc(Nc3cccc(F)c3)c3cnn(-c4ccccc4)c3n2)CC1,inhibition,[1],3.91%
same,inhibition,[2],0.94%
same,inhibition,[3],-2.4%
CCN(CC)CCN(Cc1ccc(-c2ccc(C(F)(F)F)cc2)nc1)C(=O)Cn1c(SCc2ccc(F)cc2)nc(=O)c2sccc21,inhibition,[1],1.92%
same,inhibition,[2],1.65%
same,inhibition,[3],1.84%
CCCCCCCN1CC[C@@H](CCCc2ccnc3ccc(OCCC4CCNCC4)cc23)[C@@H](CC)C1,inhibition,[1],7.73%
same,inhibition,[2],7.46%
same,inhibition,[3],6.53%
COc1cccc(C(=O)NCCc2cccc(Cl)c2)c1OCc1ccccc1,inhibition,[1],0.04%
same,inhibition,[2],-0.53%
same,inhibition,[3],-0.7%
Nc1ncc(-c2cn[nH]c2)cc1-c1nc2ccc(Cl)cc2[nH]1,inhibition,[1],2.56%
same,inhibition,[2],3.75%
same,inhibition,[3],3.89%
CCN(CCCN1CCCCC1)c1cc(C)nc(Nc2ccc(Cl)cc2C)n1,inhibition,[1],1.07%
same,inhibition,[2],1.21%
same,inhibition,[3],1.9%
CCN1CCN(c2ccc(NC(=O)c3cc4c(C)nn(-c5ccccc5)c4s3)cc2C)CC1,inhibition,[1],1.44%
same,inhibition,[2],3.9%
same,inhibition,[3],-1.39%
CC(C)(C)C(=O)Nc1ccccc1Oc1ccc(Cl)cc1,inhibition,[1],5.77%
same,inhibition,[2],4.21%
same,inhibition,[3],5.27%
CC1(C(=O)Nc2ccc([N+](=O)[O-])cc2O)CC2c3ccccc3C1c1ccccc12 (stereo not drawn),inhibition,[1],2.18%
same,inhibition,[2],3.79%
same,inhibition,[3],0.74%
O=C(Nc1ccc2c(ccn2C2CCCN(Cc3cc(F)cc(F)c3F)CC2)c1)c1ccco1 (stereo not drawn),inhibition,[1],1.97%
same,inhibition,[2],-3.49%
same,inhibition,[3],2.17%
CCCC1N=C(N)N=C(N)N1c1ccc(C)cc1 (stereo not drawn),inhibition,[1],4.06%
same,inhibition,[2],2.51%
same,inhibition,[3],2.47%
O=S(=O)(Nc1cccc(CCN2CCC(N3CCCCC3)CC2)c1)c1ccc(Cl)cc1,inhibition,[1],1.09%
same,inhibition,[2],1.72%
same,inhibition,[3],0.8%
CCCCCC(=O)N1CCOC(CCN2CCc3c(c4ccccc4n3C)C2)(c2ccc(Cl)c(Cl)c2)C1 (stereo not drawn),inhibition,[1],10.5%
same,inhibition,[2],7.81%
same,inhibition,[3],9.52%
CCC(=O)N[C@@H]1CN[C@@H](C#Cc2cc3c(Nc4ccc(OCc5cccc(F)c5)c(Cl)c4)ncnc3s2)C1,inhibition,[1],2.02%
same,inhibition,[2],0.3%
same,inhibition,[3],1.72%
O=C(Nc1ccc(C(F)(F)F)cc1)c1cccc(S(=O)(=O)NC2CCN(CC3CCCCC3)CC2)c1,inhibition,[1],5.27%
same,inhibition,[2],5.53%
same,inhibition,[3],4.52%
